Laboratory results from PubChem BioAssay (Tox21).
Inconclusive results are not listed. A number with no mark means an inactive call. Activity calls are given as the source filed them. The call rests on the fitted dose curve.

experiment: qHTS assay for small molecules that induce genotoxicity in human embryonic kidney cells expressing luciferase-tagged ATAD5 - cell viability (AID 651634); details: HEK293T ATAD5-luc cells viability, CellTiter-Fluor, 15.5 h; series mostly up to 83.3 µM; activity, negative = cytotoxicity: at the top concentration; further: nearly all actives have a fitted effect of over 25% in size
Description: National Center for Advancing Translational Sciences [NCATS]
NIH Chemical Genomics Center [NCGC]
U.S. Environmental Protection Agency [EPA]
National Institutes of Environmental Health Sciences [NIEHS]
National Toxicology Program [NTP]
U.S. Food and Drug Administration [FDA]
Enhanced Level of Genome Instability Gene 1 (ELG1; human ATAD5) protein levels increase in response to various types of DNA damage. Using a luciferase reporter-gene tagged with ElG1, a cell-based assay [developed by Kyungjae Myung, NHGRI, NIH] was used to measure the induction of ATAD5 in human embryonic kidney cells (HEK293T). So, increase in luciferase activity can be used to identify the compounds that cause genetic stress. In addition to genotoxicity, these cells were also used to test for cytotoxicity by measuring the protease activity within live cells.
Tox21 Assay Protocol Summary:
For cytotoxicity screening, 2,000 cells in 5 uL/well were dispensed into white, solid-bottom 1536-well plates using a Multidrop Combi (Thermo Scientific) dispenser. Following transfer of 23 nL compound or DMSO vehicle by a pin tool, the plates were incubated 15.5 hr at 37C and 5% CO2. 1 ul CellTiter-Fluor reagent (Promega, Madison, WI) was then added to each plate and following 30 min incubation at 37C, fluorescence intensity was quantified on a ViewLux CCD-based plate reader.
On the % scale 0 is the no-effect control and ±100 the full control effect; potency means the concentration at half of the fitted maximal effect.

SMILES	activity, negative = cytotoxicity	Potency
N#Cc1cc2ccccc2c2ccccc12	24.5% [at 95.3 µM]	–
C1=Cc2ccccc2C1	11.6%	–
Cl/C(=C\n1cncn1)c1ccc(Cl)cc1Cl	9.29%	–
CC(=O)c1ccc2c(c1)[C@H](NC(=O)c1ccc(F)cc1)[C@@H](O)C(C)(C)O2	-13.1%	–
O=C1CCCCCO1	3.98% [at 95.3 µM]	–
CC(=O)/C(C)=C/C1C(C)=CCCC1(C)C (stereo not given)	20.3%	–
O=C(Cl)c1c(Cl)cccc1Cl	15% [at 95.3 µM]	–
CCN(CC)CCc1nc(-c2ccccc2)no1	17.1% [at 39.1 µM]	–
CCOc1ccc(NC(=O)CC(C)=O)cc1	11.8%	–
CN1CCC[C@@H]1c1cccnc1	17.1%	–
CN1CCN(C2=Nc3ccccc3Sc3ccc(Cl)cc32)CC1	-4.75%	–
S=C(S)NCCNC(=S)S	-15.2%	–
ClC(Cl)(Cl)c1ccc(C(Cl)(Cl)Cl)cc1	1.86%	–
CC(C)(C)c1cc(O)c(C(C)(C)C)cc1O	-25.2%	–
CCN(CC)CCOc1ccc2c(c1)C(=O)c1cc(OCCN(CC)CC)ccc1-2	-23.3%	–
C=C(C)C(=O)OCCN(C)C	19% [at 95.3 µM]	–
CC(C)(C)c1ccc(OCC2CO2)cc1 (stereo not given)	9.46% [at 95.3 µM]	–
CCCCCCc1ccc(N)cc1	-25.6%	–
CC(C)CCCCCCOC(=O)c1ccc(C(=O)OCCCCCCC(C)C)c(C(=O)OCCCCCCC(C)C)c1	1.84%	–
CCN(CC)CCOC(=O)C1(c2ccccc2)CCCC1	17%	–

SMILES	activity, negative = cytotoxicity	Potency
Nc1ccc(C(=O)Nc2ccccc2N)cc1	-17.1%	–
CCOC(=O)CC(C)C	6.39%	–
COC(=O)CSc1cc(N=c2sc(=O)n3n2CCCC3)c(F)cc1Cl	12.1%	–
CN(C)CC/C=C1\c2ccccc2COc2ccccc21	20%	–
Cc1ccc(C)o1	-6.2% [at 95.3 µM]	–
CCOC(=O)[C@H](CCc1ccccc1)N[C@H]1CCc2ccccc2N(CC(=O)O)C1=O	-7.24%	–
NCc1ccccc1	6.2%	–
CC(C)c1cccc(C(C)C)c1NC(=O)NS(=O)(=O)c1cc(C(C)(C)O)co1	32%	–
O=C(NS(=O)(=O)/C=C/c1cccs1)c1ccc(F)cc1Br	-6.74%	–
CC(C(=O)O)c1ccc(C(=O)c2ccccc2)s1 (stereo not given)	19.9% [at 39.1 µM]	–
C=CC[N+]1([C@H]2C[C@H]3[C@@H]4CC[C@H]5C[C@H](OC(C)=O)[C@@H](N6CCCCC6)C[C@]5(C)[C@H]4CC[C@]3(C)[C@H]2OC(=O)CC)CCCCC1	-5.23%	–
COc1ccc(OC)c(OC)c1	10.6%	–
CCCCOCCOCCOCCOCCO	2.44%	–
CCc1nn(C2CCCCC2)c2cc(C3(C#N)CCC(C(=O)O)CC3)ccc12 (stereo not given)	–	27.3 µM (active)
CC(=O)/C=C/C1C(C)=CCCC1(C)C (stereo not given)	11.5%	–
CC(C)CC=O	10.9%	–
O=C(/C=C/c1ccc(O)c(O)c1)O[C@@H]1C[C@](O)(C(=O)O)C[C@@H](O)[C@H]1O	-13.7% [at 95.3 µM]	–
CC(C(=O)O)c1ccc(-c2ccccc2)c(F)c1 (stereo not given)	–	inactive
Cn1c(=O)c2c(ncn2CC(O)CO)n(C)c1=O (stereo not given)	-14.8% [at 39.1 µM]	–
CC(=O)c1c(C)c([N+](=O)[O-])c(C(C)(C)C)c([N+](=O)[O-])c1C	25.7%	–
